In the library only some 2.5% were active in any assay of this set; here they are far more common.
ULK1 inh: ULK1 kinase inhibitors, primary screen, biochemical, AlphaScreen | AlphaScreen Atg13 phosphorylation by ULK1, luminescence | inhibition, % at 5.96 µM | Serine/threonine-protein kinase ULK1 (Homo sapiens), O75385 | 1.9% of 30,000 active | AID 1259251, 2017; in the data active = inhibition above about 43%
ASK1 inh: ASK1 kinase inhibitors, primary screen, biochemical, AlphaScreen | inhibition, % at 7.44 µM | Mitogen-activated protein kinase kinase kinase 5 (Homo sapiens), Q99683 | AlphaScreen MKK6 phosphorylation by ASK1, luminescence | 0.99% of 22,000 active; in the data active = inhibition above about 35%
Target sequence (Q99683 whole entry, looked up): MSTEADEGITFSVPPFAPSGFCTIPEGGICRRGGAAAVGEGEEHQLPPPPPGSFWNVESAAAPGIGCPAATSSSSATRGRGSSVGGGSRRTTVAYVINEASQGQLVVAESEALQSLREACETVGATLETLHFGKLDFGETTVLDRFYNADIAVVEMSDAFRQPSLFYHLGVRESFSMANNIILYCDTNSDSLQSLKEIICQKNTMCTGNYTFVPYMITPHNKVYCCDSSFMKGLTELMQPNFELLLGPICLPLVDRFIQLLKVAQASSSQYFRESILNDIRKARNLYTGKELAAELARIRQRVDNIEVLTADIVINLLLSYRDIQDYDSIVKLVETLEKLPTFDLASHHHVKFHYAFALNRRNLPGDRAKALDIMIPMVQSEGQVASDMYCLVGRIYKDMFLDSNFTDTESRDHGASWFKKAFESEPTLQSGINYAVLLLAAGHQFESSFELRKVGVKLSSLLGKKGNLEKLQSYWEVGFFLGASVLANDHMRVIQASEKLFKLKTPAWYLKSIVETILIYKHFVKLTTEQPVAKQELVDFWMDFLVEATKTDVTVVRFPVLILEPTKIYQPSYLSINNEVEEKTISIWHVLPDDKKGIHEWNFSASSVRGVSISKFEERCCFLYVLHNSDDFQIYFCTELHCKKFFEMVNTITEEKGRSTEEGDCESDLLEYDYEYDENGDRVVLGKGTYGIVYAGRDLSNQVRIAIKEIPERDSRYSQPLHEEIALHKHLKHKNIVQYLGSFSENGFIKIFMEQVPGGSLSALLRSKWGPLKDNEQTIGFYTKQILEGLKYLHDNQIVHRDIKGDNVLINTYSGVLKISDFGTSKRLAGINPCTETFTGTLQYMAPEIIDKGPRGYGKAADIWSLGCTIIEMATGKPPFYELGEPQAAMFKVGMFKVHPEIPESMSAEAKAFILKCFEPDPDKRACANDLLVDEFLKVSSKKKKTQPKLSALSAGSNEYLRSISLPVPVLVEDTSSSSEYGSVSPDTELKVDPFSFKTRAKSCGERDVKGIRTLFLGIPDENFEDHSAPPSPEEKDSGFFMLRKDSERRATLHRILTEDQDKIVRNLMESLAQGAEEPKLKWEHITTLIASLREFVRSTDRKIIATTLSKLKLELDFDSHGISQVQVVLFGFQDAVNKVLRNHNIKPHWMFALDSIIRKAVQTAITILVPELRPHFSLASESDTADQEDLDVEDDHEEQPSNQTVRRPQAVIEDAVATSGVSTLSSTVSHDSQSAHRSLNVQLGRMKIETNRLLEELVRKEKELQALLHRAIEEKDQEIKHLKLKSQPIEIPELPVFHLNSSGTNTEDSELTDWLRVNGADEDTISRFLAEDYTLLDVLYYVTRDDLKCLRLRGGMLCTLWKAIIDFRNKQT
Large screens that a line does not name were inactive.

CN(C)C(=O)C(F)C(=O)c1ccccc1 (configuration not stated)	none (no result: ASK1 inh)
c1ccc(Nc2ccnc(N3CCc4ccccc4C3)n2)cc1	none
N#CCCNc1cc(-c2cccnc2)nc(-c2ccccn2)n1	none (no result: ASK1 inh)
CN(C)CCOc1cc(-c2cn[nH]c2)c(F)cc1NC(=O)C1COc2ccc(Cl)cc2C1 (configuration not stated)	none
Cc1ccc(-c2cccc3cnc(Nc4ccc(C(=O)N5CCN(C)CC5)cc4)nc23)cn1	ULK1 inh 57.7
CC(=O)Nc1ccc(Nc2nc(NCc3cccnc3)nc3c2ncn3C(C)C)cc1	ULK1 inh 68.5
CC(C)n1cnc2c(Nc3ccc(N4CCOCC4)cc3)nc(NCc3ccc4c(c3)OCO4)nc21	none
CC(C)N(CCNc1nc(Nc2nc3ccccc3n2C)nc2nc[nH]c12)C(C)C	none
CC(C)n1cnc2c(Nc3ccccc3)nc(-c3ccc(C(N)=O)cc3)nc21	ULK1 inh 67.8
CNC(=O)c1ccccc1Nc1cc(NC(=O)Cc2ccsc2)ncc1C(F)(F)F	ULK1 inh 52
CC(=O)Nc1ccc(-c2cnc3cccc(Nc4ccccn4)c3c2)cc1	none
Cc1c[nH]c(=O)c2cccc(S(=O)(=O)N3CCCNC[C@@H]3C)c12	ULK1 inh 47.2
CCOc1ccc(CC(=O)Nc2cc(C)nn2-c2ncnc3c2cnn3-c2ccc(Cl)cc2)cc1	none (no result: ASK1 inh)
COc1ccc(-c2ncc(C)c(Nc3ccccc3)n2)cn1	none
c1cnc(Nc2nc(NCc3nc4ccccc4[nH]3)c3[nH]cnc3n2)nc1	none
CCCC(=O)NC(N1CCOCC1)C(Cl)(Cl)Cl (configuration not stated)	none (no result: ASK1 inh)
O=C(OC[C@H]1O[C@H](OC(=O)c2cc(O)c(O)c(OC(=O)c3cc(O)c(O)c(O)c3)c2)[C@H](OC(=O)c2cc(O)c(O)c(OC(=O)c3cc(O)c(O)c(O)c3)c2)[C@@H](OC(=O)c2cc(O)c(O)c(OC(=O)c3cc(O)c(O)c(O)c3)c2)[C@@H]1OC(=O)c1cc(O)c(O)c(OC(=O)c2cc(O)c(O)c(O)c2)c1)c1cc(O)c(O)c(OC(=O)c2cc(O)c(O)c(O)c2)c1	ULK1 inh 86 (no result: ASK1 inh)
CC(C)n1cnc2c(Nc3ccc4c(c3)OCO4)nc(Nc3cnccn3)nc21	ULK1 inh 49
Cc1cc(N2CCOCC2)nc(Nc2ccc(NC(=O)CC(C)C)cc2)n1	none (no result: ASK1 inh)
Fc1ccc(-c2c(-c3ccnc(Nc4ccc(N5CCOCC5)cc4)c3)noc2Cl)cc1	none
CCNc1nc(NCCc2ccc(O)cc2)c2[nH]cnc2n1	none
Cc1cc(NCCOc2ccccc2)nc(Nc2cccnc2)n1	none
O=C(Cc1ccc(SC(F)(F)F)cc1)NCc1cn(-c2ccncc2)nn1	none
CC(=O)Nc1ccc(Nc2nc(NCCCN3CCCC3=O)ncc2C)cc1	none
Cc1ccccc1C(=O)N1c2ccc(S(C)(=O)=O)cc2NC(=O)C1CC(C)C (configuration not stated)	none (no result: ASK1 inh)
CCCNc1nc(Cl)nc2c1ncn2CCN1CCCC1=O	none
O=C(Nc1ccc2nc(-c3ccco3)c(-c3ccco3)nc2c1)N1CCCC1	ULK1 inh 67 (no result: ASK1 inh)
CC(C)N(CCNc1nc(N2CCCC2CO)nc2c1ncn2C1CCCCC1)C(C)C (configuration not stated)	none
COc1ccc(-c2ncc(C)c(Nc3cc(OC)c(OC)c(OC)c3)n2)cn1	ULK1 inh 55
c1cc(Nc2ccc(N3CCOCC3)cc2)nc(Nc2ccc(N3CCOCC3)cc2)n1	none
Cc1ncn(-c2ccc(Nc3ncc(C)c(Nc4ccccc4C(N)=O)n3)cc2)n1	ULK1 inh 72
CC(C)n1cnc2c(NCc3ccccc3)nc(-c3ccc(C(N)=O)cc3)nc21	none
COc1cc(NC(=O)c2cccc(-n3cc(NC(=O)CCc4ccccc4)cn3)c2)cc(OC)c1OC	none
CCN(CC)C(=O)C1CCCN(c2nc3ncnc(NC4CC4)c3[nH]2)C1 (configuration not stated)	none
CCNc1nc(Nc2cc(OC)c(OC)c(OC)c2)c2[nH]cnc2n1	none
COc1ccc(C(=O)Nc2c(C)nc3ccccn3c2=O)c(OC)c1	none (no result: ASK1 inh)
O=C(Cc1ccc2c(c1)OCO2)Nc1cc(Nc2ccccc2-c2nn[nH]n2)c(C(F)(F)F)cn1	none
O=C(NCCN1CCOCC1)c1cccc(-n2ncc3cc(Nc4ccccc4F)ccc32)c1	none
Cc1ccc(-c2cccc3cnc(Nc4cccc(C(=O)N5CCN(C)CC5)c4)nc23)cn1	ULK1 inh 61.6
CC(=O)Nc1ccc(Nc2nc(Nc3ccncn3)nc3c2ncn3C(C)C)cc1	ULK1 inh 55
c1cc(Nc2ccc(N3CCOCC3)cc2)nc(NCc2ccc3c(c2)OCO3)n1	none
O=C(Nc1ccc2[nH]ncc2c1)[C@@H]1CCCN1	none
O=C1CCCN1CCn1cnc2c(Nc3ccccc3)nc(NC3CCN(Cc4ccccc4)CC3)nc21	none
CN1CCN(C(=O)c2ccc(-c3nc(NCCCN4CCCC4=O)c4ncn(-c5ccsc5)c4n3)cc2)CC1	none
COc1cc(Nc2ncc(C)c(NCCCN3CCCC3=O)n2)cc(OC)c1OC	ULK1 inh 76
CCN(CC)CCC(=O)N1c2ccccc2Sc2ccc(C(F)(F)F)cc21	ULK1 inh 44.6 (no result: ASK1 inh)
